The values that follow come from PMC7862700, “An all-to-all approach to the identification of sequence-specific readers for epigenetic DNA modifications on cytosine”.

What all share (assay): DAPPL (digital affinity profiling via proximity ligation, sequencing); 10 mM Tris-HCl pH 7.5, 50 mM NaCl, 1 mM DTT, 4% glycerol, room temperature, 30 min; GST-TFs on glutathione beads, 16-mer random dsDNA library, 0.1% formaldehyde crosslink after washing; high values mean tight binding
One experiment addresses T1, FEV (Homo sapiens, UniProt Q99581 1-238).
T1 sequence: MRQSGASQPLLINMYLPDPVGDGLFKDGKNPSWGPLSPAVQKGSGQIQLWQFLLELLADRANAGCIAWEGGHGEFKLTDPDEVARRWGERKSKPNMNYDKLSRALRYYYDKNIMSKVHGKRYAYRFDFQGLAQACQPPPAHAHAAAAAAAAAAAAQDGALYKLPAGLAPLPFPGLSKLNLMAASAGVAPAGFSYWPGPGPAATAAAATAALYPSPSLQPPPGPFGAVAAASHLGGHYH
Conditions: protein: recombinant; tags: N-terminal GST; dsDNA, one strand shown. Put shortly:
(§1)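 After expression in yeast as GST fusions, human transcription factors were bound to glutathione beads, DNA-barcoded and mixed with a tag-only sample. The pools were incubated with 200 nmole of a 16-mer random double-stranded DNA library in Tris/NaCl/DTT/glycerol buffer (30 min, room temperature), washed and crosslinked with 0.1% formaldehyde. Proximity ligation with BsaI/T4 ligase ran for 1 h at 37 °C, before PCR amplification and sequencing on an Illumina NextSeq500. Binding signal is a hexamer's read frequency for a factor divided by its frequency for the tag-only sample.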

Another experiment has as its target ETV5 (Homo sapiens, UniProt P41161 1-510). Conditions: protein: recombinant; tags: N-terminal GST; dsDNA, one strand shown. Put shortly:
as §1

The target in the next experiment is HSF1 (Homo sapiens, UniProt Q00613 1-529). Conditions: protein: recombinant; tags: N-terminal GST; chain copies: 3; dsDNA, one strand shown. The gist of the method: as §1
Another experiment concerns the target T2, SPIC (Homo sapiens, UniProt Q8N5J4 1-248).
T2 sequence: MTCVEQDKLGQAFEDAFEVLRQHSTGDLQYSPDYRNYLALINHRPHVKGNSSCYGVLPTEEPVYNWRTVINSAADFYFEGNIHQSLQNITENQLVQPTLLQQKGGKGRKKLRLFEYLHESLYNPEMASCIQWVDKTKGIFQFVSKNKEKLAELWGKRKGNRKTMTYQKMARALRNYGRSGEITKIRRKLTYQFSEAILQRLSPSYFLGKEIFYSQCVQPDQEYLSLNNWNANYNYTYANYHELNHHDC
Conditions: protein: recombinant; tags: N-terminal GST; dsDNA, one strand shown. The gist of the method:
as §1

The target of another experiment is ELF4 (Homo sapiens, UniProt Q99607 1-663). As to conditions: protein: recombinant; tags: N-terminal GST; dsDNA, one strand shown. Put shortly:
as §1

For the next experiment, the target named is T3, ELK4 (Homo sapiens, UniProt P28324-2 1-405).
T3 sequence: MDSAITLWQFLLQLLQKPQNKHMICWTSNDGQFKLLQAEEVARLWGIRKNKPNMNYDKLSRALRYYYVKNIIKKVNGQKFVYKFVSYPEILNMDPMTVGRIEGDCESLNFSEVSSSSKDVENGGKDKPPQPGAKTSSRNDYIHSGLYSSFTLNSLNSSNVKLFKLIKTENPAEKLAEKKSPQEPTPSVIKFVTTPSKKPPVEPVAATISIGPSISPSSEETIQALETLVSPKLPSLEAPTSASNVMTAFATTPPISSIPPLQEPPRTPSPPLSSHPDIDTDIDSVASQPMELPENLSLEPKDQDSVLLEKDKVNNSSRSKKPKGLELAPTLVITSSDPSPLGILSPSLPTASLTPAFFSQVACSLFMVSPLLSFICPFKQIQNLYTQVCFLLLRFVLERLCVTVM
Conditions: protein: recombinant; tags: N-terminal GST; dsDNA, one strand shown. The gist of the method: as §1

Another experiment deals with T4, ETV2 (Homo sapiens, UniProt O00321 1-342).
T4 sequence: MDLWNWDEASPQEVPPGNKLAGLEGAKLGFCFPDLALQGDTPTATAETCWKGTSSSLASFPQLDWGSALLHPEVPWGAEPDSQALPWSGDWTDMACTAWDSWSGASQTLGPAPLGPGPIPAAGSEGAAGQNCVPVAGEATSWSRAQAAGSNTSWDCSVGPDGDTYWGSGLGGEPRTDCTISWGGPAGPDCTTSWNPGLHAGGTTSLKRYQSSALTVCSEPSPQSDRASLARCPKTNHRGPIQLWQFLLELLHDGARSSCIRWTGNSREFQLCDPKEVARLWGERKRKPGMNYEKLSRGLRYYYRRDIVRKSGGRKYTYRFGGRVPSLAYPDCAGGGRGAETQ
As to conditions: protein: recombinant; tags: N-terminal GST; dsDNA, one strand shown. Put shortly: as §1

Another experiment deals with T5, ELF3 (Homo sapiens, UniProt P78545 1-371).
T5 sequence: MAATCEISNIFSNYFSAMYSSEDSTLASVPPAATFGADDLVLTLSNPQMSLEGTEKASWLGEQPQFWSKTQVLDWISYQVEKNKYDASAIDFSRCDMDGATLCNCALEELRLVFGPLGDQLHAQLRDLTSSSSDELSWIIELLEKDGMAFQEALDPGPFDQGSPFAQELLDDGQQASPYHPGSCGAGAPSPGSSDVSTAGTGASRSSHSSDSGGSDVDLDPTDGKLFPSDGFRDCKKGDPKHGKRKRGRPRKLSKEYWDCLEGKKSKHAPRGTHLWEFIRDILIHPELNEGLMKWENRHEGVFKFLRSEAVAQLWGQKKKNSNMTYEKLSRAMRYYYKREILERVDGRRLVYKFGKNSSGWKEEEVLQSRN
Conditions: protein: recombinant; tags: N-terminal GST; dsDNA, one strand shown. The gist of the method: as §1

For another experiment, the target named is CRX (Homo sapiens, UniProt O43186 1-299). Conditions: protein: recombinant; tags: N-terminal GST; dsDNA, one strand shown. Put shortly: as §1
The target in another experiment is ETV1 (Homo sapiens, UniProt P50549 1-477). As to conditions: protein: recombinant; tags: N-terminal GST; dsDNA, one strand shown. The gist of the method: as §1
A further experiment concerns the target T6, ERF (Homo sapiens, UniProt P50548 1-548).
T6 sequence: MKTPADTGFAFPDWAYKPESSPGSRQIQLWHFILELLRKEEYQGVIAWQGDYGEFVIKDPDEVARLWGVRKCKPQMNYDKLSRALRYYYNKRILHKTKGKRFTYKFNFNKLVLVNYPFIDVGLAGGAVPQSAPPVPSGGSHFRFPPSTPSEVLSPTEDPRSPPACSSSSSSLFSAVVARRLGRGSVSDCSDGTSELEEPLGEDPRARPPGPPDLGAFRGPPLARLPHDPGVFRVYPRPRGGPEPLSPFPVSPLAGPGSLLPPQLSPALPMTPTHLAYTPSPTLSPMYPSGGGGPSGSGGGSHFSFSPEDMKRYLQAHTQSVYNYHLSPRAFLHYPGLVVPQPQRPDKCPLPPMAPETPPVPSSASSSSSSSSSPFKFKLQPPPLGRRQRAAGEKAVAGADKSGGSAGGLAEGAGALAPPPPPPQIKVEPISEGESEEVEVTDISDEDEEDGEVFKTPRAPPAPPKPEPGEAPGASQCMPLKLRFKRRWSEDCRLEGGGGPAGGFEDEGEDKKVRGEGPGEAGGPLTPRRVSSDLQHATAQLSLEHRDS
As to conditions: protein: recombinant; tags: N-terminal GST; dsDNA, one strand shown. Put shortly: as §1

The target of a further experiment is T7, ETV3L (Homo sapiens, UniProt Q6ZN32 1-361).
T7 sequence: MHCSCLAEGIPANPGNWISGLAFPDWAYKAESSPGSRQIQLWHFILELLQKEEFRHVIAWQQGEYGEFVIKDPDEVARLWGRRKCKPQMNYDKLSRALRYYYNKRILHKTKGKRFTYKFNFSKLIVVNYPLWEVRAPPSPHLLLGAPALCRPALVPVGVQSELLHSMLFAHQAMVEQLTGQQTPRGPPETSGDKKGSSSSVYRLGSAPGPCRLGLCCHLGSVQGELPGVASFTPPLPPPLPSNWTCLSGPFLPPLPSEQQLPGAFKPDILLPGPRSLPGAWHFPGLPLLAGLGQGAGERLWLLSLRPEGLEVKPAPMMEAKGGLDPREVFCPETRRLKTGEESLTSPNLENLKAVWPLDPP
Conditions: protein: recombinant; tags: N-terminal GST; dsDNA, one strand shown. The gist of the method: as §1

The target of the next experiment is T8, ETS2 (Homo sapiens, UniProt P15036 1-469).
T8 sequence: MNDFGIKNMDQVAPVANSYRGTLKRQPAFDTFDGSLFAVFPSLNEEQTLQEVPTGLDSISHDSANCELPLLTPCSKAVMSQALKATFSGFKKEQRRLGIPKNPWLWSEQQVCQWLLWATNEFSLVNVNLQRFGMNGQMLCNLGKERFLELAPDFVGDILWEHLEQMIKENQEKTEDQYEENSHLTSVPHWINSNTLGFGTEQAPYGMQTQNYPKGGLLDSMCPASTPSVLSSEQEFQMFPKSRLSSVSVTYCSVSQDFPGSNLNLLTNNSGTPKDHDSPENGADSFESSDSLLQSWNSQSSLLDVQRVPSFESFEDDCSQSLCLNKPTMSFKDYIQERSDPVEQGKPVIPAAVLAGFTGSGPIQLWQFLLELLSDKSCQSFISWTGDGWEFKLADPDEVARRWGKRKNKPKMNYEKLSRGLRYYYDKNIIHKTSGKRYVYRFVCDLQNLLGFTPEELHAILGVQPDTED
As to conditions: protein: recombinant; tags: N-terminal GST; dsDNA, one strand shown. Put shortly: as §1

The target in another experiment is T9, SPDEF (Homo sapiens, UniProt O95238 1-335).
T9 sequence: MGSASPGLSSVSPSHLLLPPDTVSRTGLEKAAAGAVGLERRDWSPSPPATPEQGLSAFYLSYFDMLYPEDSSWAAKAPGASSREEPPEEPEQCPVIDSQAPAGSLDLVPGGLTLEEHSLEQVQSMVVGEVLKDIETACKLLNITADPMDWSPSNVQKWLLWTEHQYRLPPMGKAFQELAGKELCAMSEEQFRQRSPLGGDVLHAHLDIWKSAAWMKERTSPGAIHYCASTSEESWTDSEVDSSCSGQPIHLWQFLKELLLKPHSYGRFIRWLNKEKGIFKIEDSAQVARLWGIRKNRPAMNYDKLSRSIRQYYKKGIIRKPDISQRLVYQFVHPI
As to conditions: protein: recombinant; tags: N-terminal GST; dsDNA, one strand shown. The gist of the method:
as §1

A further experiment deals with T10, ETV7 (Homo sapiens, UniProt Q9Y603 1-341).
T10 sequence: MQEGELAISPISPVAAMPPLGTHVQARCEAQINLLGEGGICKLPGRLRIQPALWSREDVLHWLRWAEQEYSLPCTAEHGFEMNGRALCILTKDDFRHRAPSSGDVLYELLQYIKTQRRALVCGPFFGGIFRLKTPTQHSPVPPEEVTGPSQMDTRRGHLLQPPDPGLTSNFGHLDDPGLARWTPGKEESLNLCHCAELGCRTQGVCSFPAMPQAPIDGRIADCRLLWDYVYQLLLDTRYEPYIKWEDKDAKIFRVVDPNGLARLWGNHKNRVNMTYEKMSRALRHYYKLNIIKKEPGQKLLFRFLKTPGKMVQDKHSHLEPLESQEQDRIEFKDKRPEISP
As to conditions: protein: recombinant; tags: N-terminal GST; dsDNA, one strand shown. The gist of the method: as §1

A further experiment concerns the target T11, ELF5 (Homo sapiens, UniProt Q9UKW6-2 1-255).
T11 sequence: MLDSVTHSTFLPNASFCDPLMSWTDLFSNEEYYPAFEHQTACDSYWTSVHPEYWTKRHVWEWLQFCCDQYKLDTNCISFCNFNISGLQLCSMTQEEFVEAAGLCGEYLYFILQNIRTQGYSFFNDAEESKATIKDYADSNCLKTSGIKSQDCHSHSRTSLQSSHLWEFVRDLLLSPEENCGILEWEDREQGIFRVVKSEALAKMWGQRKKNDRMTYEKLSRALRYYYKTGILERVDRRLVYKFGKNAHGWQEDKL
Conditions: protein: recombinant; tags: N-terminal GST; dsDNA, one strand shown. Put shortly:
as §1

In a further experiment the target is T12, ETV3 (Homo sapiens, UniProt P41162-2 1-143).
T12 sequence: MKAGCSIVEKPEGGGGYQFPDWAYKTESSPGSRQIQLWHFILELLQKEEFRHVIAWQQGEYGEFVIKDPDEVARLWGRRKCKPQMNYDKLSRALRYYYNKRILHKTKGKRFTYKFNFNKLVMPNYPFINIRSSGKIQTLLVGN
Conditions: protein: recombinant; tags: N-terminal GST; dsDNA, one strand shown. The gist of the method: as §1

The next experiment deals with ETV6 (Homo sapiens, UniProt P41212 1-452). As to conditions: protein: recombinant; tags: N-terminal GST; dsDNA, one strand shown. Put shortly: as §1
ETV6, sequence (P41212 whole entry): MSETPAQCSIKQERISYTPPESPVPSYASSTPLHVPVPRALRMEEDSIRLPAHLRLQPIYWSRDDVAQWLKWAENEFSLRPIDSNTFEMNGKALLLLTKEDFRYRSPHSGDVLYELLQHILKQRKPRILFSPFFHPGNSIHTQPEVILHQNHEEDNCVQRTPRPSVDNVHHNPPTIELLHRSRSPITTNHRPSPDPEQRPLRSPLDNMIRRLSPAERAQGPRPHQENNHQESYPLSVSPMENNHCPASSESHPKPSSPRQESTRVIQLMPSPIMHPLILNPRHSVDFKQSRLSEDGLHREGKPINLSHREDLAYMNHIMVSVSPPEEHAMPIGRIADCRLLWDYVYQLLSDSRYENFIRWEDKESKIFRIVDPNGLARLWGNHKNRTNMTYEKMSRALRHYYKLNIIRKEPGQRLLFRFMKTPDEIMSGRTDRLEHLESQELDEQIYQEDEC

ELF4, sequence (Q99607 whole entry): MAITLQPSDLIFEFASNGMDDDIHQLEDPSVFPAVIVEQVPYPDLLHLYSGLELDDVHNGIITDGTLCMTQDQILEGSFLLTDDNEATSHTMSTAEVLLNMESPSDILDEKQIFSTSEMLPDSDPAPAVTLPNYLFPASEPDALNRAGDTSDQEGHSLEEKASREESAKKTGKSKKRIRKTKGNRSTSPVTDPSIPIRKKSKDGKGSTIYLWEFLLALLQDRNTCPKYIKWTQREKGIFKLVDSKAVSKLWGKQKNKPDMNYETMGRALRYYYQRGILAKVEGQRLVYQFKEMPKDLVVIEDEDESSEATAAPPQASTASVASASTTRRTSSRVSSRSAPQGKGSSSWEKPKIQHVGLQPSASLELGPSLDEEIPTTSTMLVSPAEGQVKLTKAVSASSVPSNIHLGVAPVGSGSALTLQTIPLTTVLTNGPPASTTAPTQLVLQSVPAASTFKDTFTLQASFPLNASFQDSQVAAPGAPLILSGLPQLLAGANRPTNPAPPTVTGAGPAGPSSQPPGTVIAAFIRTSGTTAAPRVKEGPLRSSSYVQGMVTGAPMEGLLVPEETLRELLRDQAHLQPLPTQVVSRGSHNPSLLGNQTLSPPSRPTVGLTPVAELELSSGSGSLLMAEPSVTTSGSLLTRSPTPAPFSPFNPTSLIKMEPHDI
HSF1, sequence (Q00613 whole entry): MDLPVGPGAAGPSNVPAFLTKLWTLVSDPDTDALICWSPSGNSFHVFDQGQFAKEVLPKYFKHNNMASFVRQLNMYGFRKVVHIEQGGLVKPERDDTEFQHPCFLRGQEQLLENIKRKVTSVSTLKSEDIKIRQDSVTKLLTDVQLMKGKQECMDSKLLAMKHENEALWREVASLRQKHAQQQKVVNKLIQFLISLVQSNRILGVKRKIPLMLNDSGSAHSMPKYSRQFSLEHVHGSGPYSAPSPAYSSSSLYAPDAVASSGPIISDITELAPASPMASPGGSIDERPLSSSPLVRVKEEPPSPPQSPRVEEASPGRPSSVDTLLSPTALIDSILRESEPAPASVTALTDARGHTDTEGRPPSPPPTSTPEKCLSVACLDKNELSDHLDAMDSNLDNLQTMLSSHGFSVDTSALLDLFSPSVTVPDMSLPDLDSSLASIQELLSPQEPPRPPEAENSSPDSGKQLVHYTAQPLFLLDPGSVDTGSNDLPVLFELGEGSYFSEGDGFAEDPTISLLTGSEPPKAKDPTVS
CRX, sequence (O43186 whole entry): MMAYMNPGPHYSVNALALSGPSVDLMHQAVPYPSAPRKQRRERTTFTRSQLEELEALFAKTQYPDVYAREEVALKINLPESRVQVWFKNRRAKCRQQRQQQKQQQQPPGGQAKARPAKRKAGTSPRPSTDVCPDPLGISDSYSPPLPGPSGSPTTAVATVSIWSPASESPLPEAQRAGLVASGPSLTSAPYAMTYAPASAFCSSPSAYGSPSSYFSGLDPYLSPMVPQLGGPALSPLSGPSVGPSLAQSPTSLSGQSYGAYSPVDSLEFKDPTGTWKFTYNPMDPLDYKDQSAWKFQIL
ETV5, sequence (P41161 whole entry): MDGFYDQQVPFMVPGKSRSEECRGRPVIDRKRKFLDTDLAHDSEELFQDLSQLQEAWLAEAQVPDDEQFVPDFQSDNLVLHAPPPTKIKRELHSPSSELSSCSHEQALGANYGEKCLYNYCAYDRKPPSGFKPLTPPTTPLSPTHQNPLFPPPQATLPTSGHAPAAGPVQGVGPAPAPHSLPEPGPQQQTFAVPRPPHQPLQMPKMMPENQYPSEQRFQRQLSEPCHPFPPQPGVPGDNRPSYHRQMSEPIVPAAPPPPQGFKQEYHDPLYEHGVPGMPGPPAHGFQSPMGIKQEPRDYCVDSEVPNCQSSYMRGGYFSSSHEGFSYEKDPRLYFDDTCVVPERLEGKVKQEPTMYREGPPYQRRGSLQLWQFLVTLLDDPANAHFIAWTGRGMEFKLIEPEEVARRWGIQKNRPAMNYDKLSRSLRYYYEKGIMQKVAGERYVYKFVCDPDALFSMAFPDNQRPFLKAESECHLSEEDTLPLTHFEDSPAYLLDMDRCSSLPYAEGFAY
ETV1, sequence (P50549 whole entry): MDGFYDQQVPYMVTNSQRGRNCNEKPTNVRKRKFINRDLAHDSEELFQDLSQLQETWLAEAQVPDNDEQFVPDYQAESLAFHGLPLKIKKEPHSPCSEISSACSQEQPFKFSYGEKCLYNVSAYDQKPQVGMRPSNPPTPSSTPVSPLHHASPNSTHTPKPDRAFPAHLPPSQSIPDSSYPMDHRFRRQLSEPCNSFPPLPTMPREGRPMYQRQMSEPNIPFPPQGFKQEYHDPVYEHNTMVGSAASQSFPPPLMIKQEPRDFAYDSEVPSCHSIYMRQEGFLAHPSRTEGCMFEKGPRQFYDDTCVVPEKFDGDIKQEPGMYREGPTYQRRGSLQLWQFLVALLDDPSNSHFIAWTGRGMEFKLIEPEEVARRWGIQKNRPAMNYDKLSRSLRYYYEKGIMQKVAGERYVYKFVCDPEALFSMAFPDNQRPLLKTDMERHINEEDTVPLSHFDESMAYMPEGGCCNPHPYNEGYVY

With CGATCT, the binding signal with FEV was 1.32 fold enrichment (6-mer frequency, TF over GST control); in the experiment with ETV5, 1.36 fold enrichment (6-mer frequency, TF over GST control); with HSF1, 1.54 fold enrichment (6-mer frequency, TF over GST control); in the experiment with SPIC, 1.46 fold enrichment (6-mer frequency, TF over GST control); with ELF4, 1.37 fold enrichment (6-mer frequency, TF over GST control); with ELK4, 1.38 fold enrichment (6-mer frequency, TF over GST control). Moreover, the binding signal in the experiment with ETV2 was 1.27 fold enrichment (6-mer frequency, TF over GST control); with ELF3, 1.41 fold enrichment (6-mer frequency, TF over GST control); with CRX, 1.52 fold enrichment (6-mer frequency, TF over GST control); in the experiment with ETV1, 1.24 fold enrichment (6-mer frequency, TF over GST control); with ERF, 1.17 fold enrichment (6-mer frequency, TF over GST control); with ETV3L, 1.32 fold enrichment (6-mer frequency, TF over GST control). The binding signal with ETS2 is 1.32 fold enrichment (6-mer frequency, TF over GST control); with SPDEF it was 1.25 fold enrichment (6-mer frequency, TF over GST control); with ETV7 it was 1.42 fold enrichment (6-mer frequency, TF over GST control); in the experiment with ELF5 it was 1.27 fold enrichment (6-mer frequency, TF over GST control); with ETV3, 1.24 fold enrichment (6-mer frequency, TF over GST control); with ETV6, 1.2 fold enrichment (6-mer frequency, TF over GST control).
